Assay results published in article PMC4552634, “A New Set of Chemical Starting Points with Plasmodium falciparum Transmission-Blocking Potential for Antimalarial Drug Discovery” (PLoS ONE, 2015).
The whole screen tested about 13,000 compounds, of which about 3,200 (25%) showed an effect of 50% or more. The list shows a part of the results.

System: P. falciparum stage V gametocytes
Design: BacTiter-Glo ATP luminescence viability of purified stage V gametocytes in 384-well plates, per cent inhibition versus DMSO
Details: 48 h, 5 µM; inhibitor

| SMILES | % Inhibition |
| --- | --- |
| CC1(C)N=C(N)N=C(N)N1OCCc1ccccc1 [TCMDC-131597] | -4.135% |
| CN(Cc1ccc(C#N)cc1)C1CCN(c2cc(NC(=O)c3ccc(F)cc3)ccn2)CC1 [TCMDC-134978] | 9.957% |
| CCc1nnc2sc(-c3cccc(NC(=O)c4ccc(OC)c(Cl)c4)c3)nn12 [TCMDC-125049] | -8.625% |
| CCC(=Cc1cccc([N+](=O)[O-])c1)C(=O)NCC1CCN(c2nc(N)c3cc(OC)c(OC)cc3n2)CC1.Cl [TCMDC-138165] | 19.29% |
| O=C(NCCCCN1CCC(O)(c2ccc3c(c2)OCO3)CC1)c1ccc(NC(=O)c2ccc(Cl)cc2)cc1 [TCMDC-138356] | -1.021% |
| CC(C)(C(=O)Nc1ccc(C2CCC(NCC3CC3)CC2)c(Cl)c1)c1ccc(C(F)(F)F)cc1 (stereo not drawn) [TCMDC-134642] | 92.31% |
| COc1ccccc1CNc1ncc(-c2ccsc2)c(-c2nccs2)n1 [TCMDC-125376] | 13.46% |
| CN1CCC(N2CCN(Cc3cccc(-c4ccc(-c5nc6ccc(C(F)(F)F)cc6[nH]5)cc4)c3)CC2)CC1 [TCMDC-133842] | 104% |
| COCCCNc1sc(S(=O)(=O)c2ccccc2)nc1S(=O)(=O)c1ccc(Cl)cc1 [TCMDC-124764] | -6.212% |
| Cc1ccc(C)c(S(=O)(=O)Nc2ccc(Br)cc2C(=O)Nc2cccc(C(F)(F)F)c2)c1 [TCMDC-141482] | 10.24% |
| CCNc1cc(C(=O)N[C@@H](Cc2ccc(F)c(F)c2)[C@H](O)CNC2CCCCC2)cc(N2CCCCS2(=O)=O)c1 [TCMDC-135060] | 26.39% |
| O=C(c1ccc([N+](=O)[O-])o1)N1CCN(c2nc3c(F)cc(F)cc3s2)CC1 [TCMDC-125149] | 102.2% |
| CCc1cn2c3c(cc(C(=O)N[C@@H](Cc4cccc(Cl)c4)[C@H](O)CNC4CC4)cc13)N(C)S(=O)(=O)CC2 [TCMDC-135648] | 29.4% |
| Cc1c(Cc2ccccc2)c(=O)oc2c(C)c3c(cc12)CN(CC(C)c1ccccc1)CO3 (stereo not drawn) [TCMDC-125127] | 34.31% |
| CC1CCc2c(C(=O)N3CCc4ccccc4C3)csc2C1 (stereo not drawn) [TCMDC-123624] | 13.04% |
| COCCNCc1cccc(-c2ccccc2CN(C(=O)c2ccc3c(c2)OCO3)c2ccc(OC)cc2)c1 [TCMDC-140571] | 88.17% |
| CC1(C)N=C(N)N=C(N)N1OCCOc1ccc(Cc2ccccc2)cc1 [TCMDC-131618] | 0.9057% |
| CN(C)c1c(CNCCCCCCNCc2ccc3ccccc3c2N(C)C)ccc2ccccc12 [TCMDC-137834] | 115.6% |
| CCc1cn2c3c(cc(C(=O)N[C@@H](Cc4ccccc4)[C@H](O)CNC4CCOCC4)cc13)N(CC(F)(F)F)S(=O)(=O)CC2 [TCMDC-135652] | 61.24% |
| Oc1ccccc1CCNC1CCc2ccccc2C1 (stereo not drawn) [TCMDC-137890] | 12.83% |
| CCOc1ccc2nc3cc([N+](=O)[O-])ccc3c(N)c2c1 [TCMDC-125852] | 122.1% |
| COc1ccc(-n2nc(C(=O)NCCC3=CCCCC3)c3ccccc3c2=O)cc1 [TCMDC-123609] | 10.78% |

| SMILES | % Inhibition |
| --- | --- |
| O=C(Nc1ccccc1Cl)N(Cc1cc(Cl)cc(Cl)c1)CC(O)COc1ccc(Cl)c(F)c1 (stereo not drawn) [TCMDC-141477] | 10.95% |
| CC(Cc1ccc(OCCN2CCN(c3cccc(Cl)c3)CC2)cc1)NCC(O)c1cccc(Cl)c1 (stereo not drawn) [TCMDC-131533] | 18.65% |
| COc1ccc(S(=O)(=O)N2CCCC(C)C2)cc1N1CCN(C(=O)c2ccc([N+](=O)[O-])o2)CC1 (stereo not drawn) [TCMDC-124803] | 27.68% |
| O=C(Nc1ccc(C(=O)OCC(c2ccccc2)c2ccccc2)cc1)N[C@@H](Cc1ccc(O)cc1)C(=O)NC1CCN(Cc2ccc(O)cc2)C1 (stereo partly drawn) [TCMDC-135362] | 9.298% |
| CCCC(CNCc1cccc(SC(F)(F)F)c1)CNc1cc(=O)c2ccccc2[nH]1 (stereo not drawn) [TCMDC-139431] | 19.28% |
| CC(Sc1nc(-c2ccccc2)c(-c2ccccc2)o1)C(=O)NC1CC1 (stereo not drawn) [TCMDC-125313] | 34.01% |
| NC(=O)N1CCN(Cc2ccc(Br)cc2)CC1 [TCMDC-137933] | 4.957% |
| Cc1[nH]c(C)c(-c2ccc(Oc3ccc(Cl)cc3)cc2)c(=O)c1I [TCMDC-137393] | 12.14% |
| COc1ccc(C(=O)C2CC2CN2CC=C(c3c[nH]c4ccc(OC)nc34)CC2)cc1 (stereo not drawn) [TCMDC-136873] | 84.74% |
| CC(C)Cc1cn(-c2nc(-c3nc4ccccc4[nH]3)cs2)c2ccncc12 [TCMDC-132419] | 3.094% |
| O=C(NC1CCN(Cc2ccccc2)CC1)c1ccc(-c2nc3cc(Cl)c(F)cc3[nH]2)s1 [TCMDC-140100] | 2.226% |
| COc1ccc(-c2ccc(NC(=O)c3cccc(C#N)c3)cc2)cc1CN1CCNCC1 [TCMDC-132530] | -2.653% |
| CC(C)N1CCC(N(Cc2ccc(-c3ccc(C(F)(F)F)cc3)cc2)C(=O)Cn2c(SCc3cccc(F)c3F)cc(=O)c3ccccc32)CC1 [TCMDC-141157] | 117.9% |
| O=C(NCc1ccc(Cl)cc1)c1ccc(CN2CCCN(CC3CCCCC3)CC2)cc1 [TCMDC-136441] | -2.203% |
| COc1ccc2nccc(N3CCC(CCNCc4cc5c(cn4)OCCO5)CC3)c2n1 [TCMDC-133538] | 80.45% |
| O=S(=O)(NCCCN1CCOCC1)c1ccc2nccc(Nc3ccc(Oc4ccccc4)cc3)c2c1 [TCMDC-138692] | -57.28% |
| O=C(Nc1cccc(C(F)(F)F)c1)c1ccc(S(=O)(=O)NC2CCN(CC3CCCCC3)C2)cc1 (stereo not drawn) [TCMDC-132772] | 86.66% |
| Cn1cncc1C(=O)Nc1cccc(-c2ccc(-c3nc4ccccc4[nH]3)cc2)c1 [TCMDC-137060] | 87.09% |
| CN(C)CCCNC(=O)c1ccccc1Sc1ccccc1C#N [TCMDC-137689] | -3.028% |
| CCCN(CCC)CCCNc1ccc(C(=O)Nc2ccc(C(C)C)cc2)cc1[N+](=O)[O-] [TCMDC-125688] | 90.5% |
| Cc1cc(CNCCCCCNCc2cccc([N+](=O)[O-])c2)ccc1O [TCMDC-140410] | 42.39% |
| CC(C)N1CCN(C(CN2CCN(CCCOc3cccc(F)c3)CC2)c2ccc(F)cc2)CC1 (stereo not drawn) [TCMDC-135493] | 99.24% |

| SMILES | % Inhibition |
| --- | --- |
| COc1ccc2nccc([C@@H](O)CN3CCC(NC(=O)c4ccc(Oc5ccccc5)cc4)CC3)c2c1 [TCMDC-141028] | -18.23% |
| CCc1c(CCNCCCCCCNCCc2ccc(OC)cc2)ccc(OC)c1OC [TCMDC-132050] | 110.1% |
| O=C(NCCCCN1CCC(c2ccc3c(c2OCCOCCO)CCCC3)CC1)c1ccc(-c2ccc(C(F)(F)F)cc2)cc1 [TCMDC-138762] | 96.11% |
| CC(Cc1ccc(NC(=O)CCCc2ccccc2)cc1)NCCc1cccc(Cl)c1 (stereo not drawn) [TCMDC-139883] | 22.17% |
| CCCCCCCCS(=O)(=O)NCCCC1CCN(CCCCCNC(=O)C=Cc2ccc(Cl)c(Cl)c2)CC1 [TCMDC-139588] | 108.5% |
| COc1ccc(C2CCN(C#N)C2)cc1OC1CCCC1 (stereo not drawn) [TCMDC-131880] | 32.2% |
| Oc1ccccc1N1CCN(c2ccc(-c3nc4ccccc4[nH]3)cn2)CC1 [TCMDC-124820] | -75.14% |
| COc1cc2nc(N3CCC(CNC(=O)c4ccc(-c5ccc(C(=O)N(C)C)cc5C)cc4)CC3)nc(N3CCN(C)CC3)c2cc1OC [TCMDC-138724] | 15.4% |
| COCCNCc1cccc(-c2cc3nccc(Nc4ccc(Oc5ccccc5)cc4)c3cc2Cl)c1 [TCMDC-138461] | 14.84% |
| CCc1cccc(-n2nc(OCC(=O)NC3CCCC3)c3cccnc32)c1 [TCMDC-125160] | 5.355% |
| CN(C)CCCSc1ccccc1NC(=O)C=Cc1ccccc1 [TCMDC-125843] | 7.207% |
| NC(=O)c1ccsc1NC(=O)CNC(c1ccccc1)c1ccc(Cl)cc1 (stereo not drawn) [TCMDC-125330] | 14.63% |
| COc1cccc(NC(=O)NC2CCN(CCCCCNC(=O)/C=C/c3ccc(Cl)c(Cl)c3)CC2)c1 [TCMDC-139388] | 31.25% |
| O=C(NCCc1ccc(F)cc1)c1ccc(N2CCN(c3ccncc3)CC2)nc1 [TCMDC-134585] | 1.059% |
| O=C(NC1CCN(CCN2CCC(c3cn(CCO)c4ccccc34)CC2)CC1)c1ccc(-c2ccc(C(F)(F)F)cc2)cc1 [TCMDC-138871] | 111.6% |
| COc1ccc(NS(=O)(=O)c2cc(NC(=O)Cn3ccccc3=O)ccc2N2CCCCC2)cc1 [TCMDC-124874] | 16.03% |
| CS(=O)(=O)Cc1ccc(Nc2ncc(Cl)c(Nc3cccnc3C(N)=O)n2)cc1 [TCMDC-134165] | -4.656% |
| O=C(NCCN1CCCCC1)c1cccc(Nc2nccc(Nc3ccc(Oc4ccccc4)cc3)n2)c1 [TCMDC-138603] | 19.36% |
| CC(C)N1CCN(CCCCNc2c3ccccc3nc3ccccc23)CC1 [TCMDC-137573] | 93.57% |
| Cc1ccc(C2CCN(CCCCNC(=O)c3ccc(NC(=O)c4ccc(Cl)cc4)cc3)CC2)c(OCC2CC2)c1 [TCMDC-138541] | 76.06% |
| COCCNCc1ccc(-c2ccc(CNc3ccc4ncccc4c3)cc2)cc1 [TCMDC-140723] | 92.65% |
| N#Cc1ccc2[nH]cc(-c3cn4cc(SC5CCCC5)ccc4n3)c2c1 [TCMDC-134705] | -50.98% |
